From PubChem BioAssay (NCI)
Where “and” joins values, the source holds several entries; their conditions need not be identical. Equal entries are not always repeated. About 83,000 compounds went through this panel and 20% of them were active in at least one assay; those are over-represented in the sample as a whole.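 Testing used 96-well plates and a 48-hour single-concentration exposure. Example: -40 means 40% of the starting cells died.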

What was measured:
Assay in all cases: NCI-60 one-dose screen, 48 h (100 = growth as untreated, 0 = no growth, -100 = all killed)
Conditions in all cases: 10 µM; active means growth percent below 10; inactive means the rest
T-47D breast = system: T-47D breast
BT-549 breast = system: BT-549 breast
MDA-MB-435 melanoma = system: MDA-MB-435 melanoma
SW-620 colon = system: SW-620 colon
MCF7 breast = system: MCF7 breast
HCT-116 colon = system: HCT-116 colon
HCC-2998 colon = system: HCC-2998 colon
KM12 colon = system: KM12 colon

Measured: growth

COc1c(O)cc2oc3cc(O)c(CC=C(C)C)c(O)c3c(=O)c2c1CC=C(C)C
inactive: T-47D breast 48% | BT-549 breast 105% | MDA-MB-435 melanoma 70.1% | SW-620 colon 60.9% | MCF7 breast 16.8% | HCT-116 colon 23.7% | HCC-2998 colon 42.1% | KM12 colon 38.1%

CC(=O)OCC(OC(C)=O)C(OC(C)=O)C(OC(C)=O)C(OC(C)=O)C(/C=N/Nc1ccccc1)=N/Nc1ccccc1 (centres undefined)
inactive: MDA-MB-435 melanoma 65.6% | SW-620 colon 49.7% | MCF7 breast 44.1% | HCT-116 colon 64.1% | HCC-2998 colon 91.2% | KM12 colon 45.3%

CCC(C)(C)c1cc(O)c(C(C)(C)CC)cc1O
inactive: T-47D breast 60.3% | BT-549 breast 10.7% | MDA-MB-435 melanoma 27.7% | SW-620 colon 31.8% | MCF7 breast 18.4% | HCT-116 colon 16.6% | KM12 colon 55.3%

O=C(C(=Cc1ccccc1)C(=O)c1ccccc1)c1ccccc1
inactive: T-47D breast 65.5% and 74.7% | BT-549 breast 66% and 103% | MDA-MB-435 melanoma 63.5% and 104% | SW-620 colon 44.3% and 84.4% | MCF7 breast 25.1% and 89.3% | HCT-116 colon 18.3% and 62.2% | HCC-2998 colon 92.4% and 129% | KM12 colon 47.8% and 88.9%
